Calls of active or inactive are those of the source. How the source made its calls: active means hit-call score of the fitted dose curve at least 0.9, where 1 is the maximum; inactive means score below 0.9.
Each molecule was assayed on Matrix Metallopeptidase 9 (MMP9), MMP9 (gene 4318) (assay: BSK_KF3CT_MMP9: BioMAP Diversity Plus: KF3CT Assay for Matrix Metallopeptidase 9 (MMP9) Biomarker Activity (AID 2283074)). Settings: primary human keratinocytes with fibroblasts; actives raise or lower the signal.
Procedure: BSK_KF3CT is a cell-based, multiplexed-readout assay that uses keratinocytes and foreskin fibroblasts, a human skin primary cell co-culture, with measurements taken at 24 hours after chemical dosing in a 96-well plate.BSK_KF3CT_MMP9 is an assay component measured in the BSK_KF3CT assay. It measures MMP-9 antibody related to regulation of gene expression using ELISA technology.Data from the assay component BSK_KF3CT_MMP9 was analyzed into 1 assay endpoint. This assay endpoint, BSK_KF3CT_MMP9, was analyzed with bidirectional fitting relative to DMSO as the negative control and baseline of activity. Using a type of binding reporter, gain or loss-of-signal activity can be used to understand changes in the signaling as they relate to the gene MMP9. Furthermore, this assay endpoint can be referred to as a primary readout, because this assay has produced multiple assay endpoints where this one serves a signaling function. To generalize the intended target to other relatable targets, this assay endpoint is annotated to the protease intended target family, where the subfamily is matrix metalloproteinase.
The levels of cell surface (or secreted, indicated by the prefix "s") biomarker endpoints were measured by ELISA. Overt cytotoxicity to cells in confluent adherent cultures (all systems other than the BT system) was assessed by measuring total protein levels using sulforhodamine B (SRB) staining in parallel cultures at the time of biomarker measurements, indicated as SRB endpoints. For proliferation assays for adherent cell types, individual cell types are cultured at sub-confluence and relative cell numbers quantified by SRB staining at time points optimized for each system (48 h: 3C and CASM3C systems; 72 h: BT and HDF3CGF systems; 96 h: SAg system). SRB was performed by staining cells with 0.1% SRB after fixation with 10% TCA and reading wells at 560 nm.Viability and proliferation of PBMC (T cells) was quantified by Alamar Blue reduction for the SAg and BT systems. For PBMC viability (referred to as PBMC Cytotoxicity within the assay endpoint names), cells were plated (75,000/well in a 96-well plate) and then chemical samples added for 1 h before addition of activators, SEB and TSST-1 (20 ng/mL final concentration each). Cells were incubated for 90 h. Then, Alamar Blue (20 uL/well) (Invitrogen, Cat DAL1100) was added for 6 h, and the plates were read with a fluorescence microplate reader at 546/580 nm (excitation/emission). For PBMC proliferation, cells were plated and activated as above but incubated for only 16 h prior to addition of Alamar Blue. Plates were read after 6 h.

| Structure (SMILES) | outcome | AC50 |
| --- | --- | --- |
| Cc1cccc2ccccc12 | inactive |  |
| Oc1ccc2ccccc2c1 | inactive |  |
| CC[C@H](NC(=O)c1cc(F)ccc1NS(=O)(=O)c1cccc2cccnc12)c1ccccc1 | inactive |  |
| Oc1ccccc1 | inactive |  |
| O=C=NCCCCCCN=C=O | inactive |  |
| CCCC(=O)OCCC(C)C | inactive |  |
| CC(C)(O)c1ccc(CNC(=O)c2cccnc2Oc2ccc3nonc3c2)cc1 | inactive |  |
| O=C(OCCCCCCOC(=O)c1ccccc1)c1ccccc1 | inactive |  |
| c1ccc2n[nH]nc2c1 | inactive |  |
| O=C(O)Cn1c(=O)n(Cc2ccc(Br)cc2F)c(=O)c2ccc(Cl)cc21 | inactive |  |
| OCCO | inactive |  |
| O=C(Nc1ccc(Cl)cc1)Nc1ccc(Cl)c(Cl)c1 |  | 1.49 µM (active) |
| CC(=O)N1CCN(c2ccc(OC[C@H]3CO[C@](Cn4ccnc4)(c4ccc(Cl)cc4Cl)O3)cc2)CC1 |  | 29.8 µM (active) |
| CO[C@H]1/C=C/O[C@@]2(C)Oc3c(C)c(O)c4c(O)c(c(/C=N/N5CCN(C)CC5)c(O)c4c3C2=O)NC(=O)/C(C)=C\C=C\[C@H](C)[C@H](O)[C@@H](C)[C@@H](O)[C@@H](C)[C@H](OC(C)=O)[C@@H]1C | inactive |  |
| COCC(C)OCC(C)OCC(C)O (stereo not given) | inactive |  |
| Cc1c2ccccc2c(C)c2c1ccc1ccccc12 | inactive |  |
| CCCCCCCCCC(=O)O | inactive |  |
| CN(C)C(=O)C1(N2CCCCC2)CCN(CC[C@@]2(c3ccc(Cl)c(Cl)c3)CN(C(=O)c3ccccc3)CCO2)CC1 |  | 25.5 µM (active) |
| O=c1ccc2ccccc2o1 | inactive |  |
| Clc1cc(Cl)c2c(c1)N=C1CCCCCN1C2 | inactive |  |

| Structure (SMILES) | outcome | AC50 |
| --- | --- | --- |
| Cc1cc2c(cc1C(F)(F)F)N(C(=O)Nc1ccc(Oc3cccnc3C)nc1)CC2 |  | 29.8 µM (active) |
| CC[C@@H]1C[C@H](N(Cc2cc(C(F)(F)F)cc(C(F)(F)F)c2)C(C)=O)c2cc(C(F)(F)F)ccc2N1C(=O)OC(C)C | inactive |  |
| O=CCCCC=O |  | 24.9 µM (active) |
| COc1cccc([C@H](O)C2CCN(CCc3ccc(F)cc3)CC2)c1OC | inactive |  |
| CCCCCCCCCCCC[N+](C)(C)C |  | 30.7 µM (active) |
| CC(O)CC(C)(C)O (stereo not given) | inactive |  |
| CCCOC(=O)c1cc(O)c(O)c(O)c1 | inactive |  |
| O=C(O)Cc1cc(I)c(Oc2ccc(O)c(I)c2)c(I)c1 |  | 20 µM (active) |
| CN(C)c1ccc(C(=C2C=CC(=[N+](C)C)C=C2)c2ccc(N(C)C)cc2)cc1 |  | 1.33 µM (active) |
| CCCCOC(=O)c1ccc(O)cc1 | inactive |  |
| OC12N=C(c3ccccc3)SC1Cc1cc(Cl)ccc12 (stereo not given) | inactive |  |
| CC(C)(C)c1csc(-c2cc3cc(OCc4ccccc4CC(=O)O)ccc3o2)n1 |  | 13.7 µM (active) |
| O=c1[nH]sc2ccccc12 |  | 31.2 µM (active) |
| Cc1cc(F)ccc1-c1cc(N2CC[C@@H](O)[C@H]2CO)ncc1N(C)C(=O)C(C)(C)c1cc(C(F)(F)F)cc(C(F)(F)F)c1 |  | 12.3 µM (active) |
| CCCCCCCCCCCO | inactive |  |
| CCCCOC(=O)CC(CC(=O)OCCCC)(OC(C)=O)C(=O)OCCCC | inactive |  |
| CCCCCCCCOC(=O)c1cc(O)c(O)c(O)c1 |  | 8.92 µM (active) |
| CN1C(=O)CC[C@H]1c1cccnc1 | inactive |  |
| Cc1ccc2oc(CN(Cc3ccccc3)C(=O)Nc3c(F)cc(F)cc3F)c(-c3ccc(Cl)cc3)c2c1 | inactive |  |
| CC(C)(c1cc(Br)c(O)c(Br)c1)c1cc(Br)c(O)c(Br)c1 |  | 3.69 µM (active) |

Reference: PubChem BioAssay (EPA / NIEHS)
